Source: PubChem (National Center for Advancing Translational Sciences (NCATS))
Pf Dd2 growth – inhibitors of Plasmodium falciparum Dd2 growth; P. falciparum Dd2 growth, SYBR Green, 72 h; Potency, µM (series often up to 28.9 µM), for the others: at the top dose activity, negative = inhibition, usual class: inhibitors; 120,000 compounds, 4.3% hits; AID 1347417; active = well fitted inhibition curve with a large enough effect;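 note: plate controls were DMSO vehicle for no effect and reference drug for full effect; nearly all actives have a fitted effect of over 65% in size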
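Infected erythrocytes (Dd2, 0.3% parasitemia, 2.5% hematocrit final) are added to compound in RPMI-1640/Albumax II medium, grown 72 h at 37C in low oxygen, then lysed with saponin/Triton-X containing SYBR Green and read by fluorescence.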
Active calls of the source: *; [ ] = remark or other dose. This excerpt belongs to a sample that is enriched for hits. Potency is the fitted concentration of half-maximal effect.

Screening Cc1noc(C)c1[S+](=O)([O-])N1CCc2nc(C(C)C)nc(-c3ccc(O)cc3)c2C1 returned Pf Dd2 growth 10µM*.
Screening O=C(NCc1ccc2c(c1)OCO2)c1ccc2c(c1)N(C(=O)c1ccc(F)cc1)CC2 returned Pf Dd2 growth -18.3%.
Screening O=C(NC1CCCC1)c1ccc2c(c1)N(Cc1ccccc1Cl)C(=O)c1ccccc1S2 returned Pf Dd2 growth -9.1%.
`O=C1NCCOCCN(C(=O)COCc2ccccc2)[C@H]2CCC[C@@H]12` gave Pf Dd2 growth 2.9%.
Screening O=C(c1ccc2c(c1)N(Cc1cccc(Cl)c1)C(=O)c1ccccc1S2(=O)=O)N1CCCC1 returned Pf Dd2 growth -10.5%.
`COc1cccc(CN2C[C@@H](CO)[C@H](NC(=O)C3CC3)C2)c1OC` gave Pf Dd2 growth -21.2%.
Cc1cc(Nc2cccc(C(F)(F)F)c2)nc2ccc(NC(=O)c3cccnc3)cc12 was read as Pf Dd2 growth 3.55µM*.
For O=C(Nc1ccc(F)cc1)c1ccc2c(c1)OCCN(CCC(F)(F)F)C2 the results were Pf Dd2 growth inactive.
Screening CCCN1C(=O)CC[C@H]2CN(C(=O)c3ccc(F)c(OC)c3)CC[C@H]21 returned Pf Dd2 growth 5.2%.
Screening O=C(Nc1ccccc1)Nc1cccc(-c2nnc3n2CCCC3)c1 returned Pf Dd2 growth inactive.
Screening O=C(c1cccnn1)N1CC(F)(F)C[C@H]1c1nc(-c2ccccc2)no1 returned Pf Dd2 growth 21.2%.
Cc1ccc(Cn2c(CN3CCC(C(=O)NCc4ccccc4C)CC3)cc3ccccc32)cc1 was read as Pf Dd2 growth -10.1%.
CCC1CN(Cc2cn(Cc3ccccc3)nc2-c2cc3ccccc3o2)CCO1 (centres undefined) was read as Pf Dd2 growth 10µM*.
Cc1n[nH]c(C)c1CNC(=O)CCC[C@@H]1[C@H]2CCCN3CCC[C@@H](CN1Cc1ccccc1)[C@@H]23 was read as Pf Dd2 growth -12.4%.
Screening O=C1Nc2ccccc2C12CCN(Cc1ccc(C(F)(F)F)cc1)CC2 returned Pf Dd2 growth 12.6µM*.
`Cc1nc([C@@H]2CN(C(=O)c3noc(C)c3Cn3cccn3)C[C@H]2C(N)=O)n[nH]1` gave Pf Dd2 growth -6.8%.
Screening Cc1ccc(NC(=O)Cn2nc(-c3ccc(F)cc3)c3cnc4ccc(C)cc4c32)cc1 returned Pf Dd2 growth 46.1%.
`CSc1ccc(CNC(=O)c2noc(-c3ccc(F)cc3)n2)cc1` gave Pf Dd2 growth 23.8%.
`COCCN(Cc1c(C)nn(C)c1C)CC1[C@H]2CNC[C@@H]12` (some centres undefined) gave Pf Dd2 growth 2.2%.
`C[S+](=O)([O-])N1CC2(CCCCN2Cc2ccccn2)Cc2ccccc21` (centres undefined) gave Pf Dd2 growth 8.91µM*.
`COC(=O)c1scc(-c2ccc(C)cc2)c1S(=O)(=O)Nc1cc(C)c(Cl)cc1OC` gave Pf Dd2 growth 8.91µM*.
Screening Cc1ccc(C)c(C(=O)N2CCN(C(=O)c3nnn4c3COC(c3ccc(Cl)cc3)C4)CC2)c1 (centres undefined) returned Pf Dd2 growth inactive.
For N#Cc1cccc(NC(=O)NC[C@H]2C[C@@H]3CCN2C[C@@H]3CN2CCSCC2)c1 the results were Pf Dd2 growth -3.5%[44.1 µM].
Screening O=C(Nc1nccs1)c1ccc2c(c1)OCCN(c1ccccc1)C2 returned Pf Dd2 growth 10µM*.
Cc1cc(F)ccc1OC1CN(Cc2ccc(C(F)(F)F)cc2)C1 was read as Pf Dd2 growth -29.9%[44.1 µM].
`Cc1ncccc1C(=O)N1CC(Oc2ccc(-c3nc(-c4ccccc4)no3)cc2)C1` gave Pf Dd2 growth -25.0%[5.79 µM].
`Cc1nnc([C@H]2CCN(Cc3cc4ccccc4o3)C2)o1` gave Pf Dd2 growth inactive.
For COc1cc(C(=O)NC(c2ccc(Cl)cc2)c2cc(Cl)c3cccnc3c2O)cc(OC)c1OC (centres undefined) the results were Pf Dd2 growth 2.82µM*.
For COc1ccc(C2Cn3nnc(C(=O)N4CCC(C(=O)NCc5ccccc5)CC4)c3CO2)cc1 (centres undefined) the results were Pf Dd2 growth 4.5%.
`COCC(=O)N[C@@H]1CN(Cc2ccc(Cl)cc2F)C[C@H]1CO` gave Pf Dd2 growth 14.7%.
Screening Cc1cc(C)n(CCC(=O)N[C@@H]2CN(Cc3ccncc3)C[C@H]2CN(C)C)n1 returned Pf Dd2 growth 7.2%.
For COc1ccc(/C=C/C(=O)Nc2nc3n(n2)C(c2ccccc2)C=C(c2ccccc2)N3)cc1 (centres undefined) the results were Pf Dd2 growth 7.94µM*.
O=c1n(-c2ccc(Cl)cc2)nc2n1CCN(Cc1ccc(C(F)(F)F)cc1)C2 was read as Pf Dd2 growth -19.1%.
CC1(C(=O)N2CCCC2)CCCc2cnc(Nc3ccccc3)nc21 (centres undefined) was read as Pf Dd2 growth -5.4%[44.1 µM].
Screening COc1ccc(C(=O)N2C[C@@H](COc3ccccc3)[C@H](C(N)=O)C2)cn1 returned Pf Dd2 growth 1.7%.
CC(=O)N1CCCC(Cc2ncc(C)n2C(C)C)C1 (centres undefined) was read as Pf Dd2 growth -25.4%.
Screening Cc1cnc(-c2ccccc2)n1C1CCCN(C(=O)c2ccnn2C)C1 (centres undefined) returned Pf Dd2 growth -29.1%.
Screening Cc1cn2nc(C(=O)N3CCN(c4ccccc4F)CC3)cc2c(N2CCCC2)n1 returned Pf Dd2 growth 0.4%.
`CN(C)S(=O)(=O)N1C[C@H]2OC(=O)N(CCc3cccc(Cl)c3)[C@H]2C1` gave Pf Dd2 growth 4.6%.
`COc1ccc(-c2ccc(C(=O)N[C@H](c3ccccn3)C3CC(O)C3)o2)cc1` (some centres undefined) gave Pf Dd2 growth -23.1%.
Screening COc1cccc(C(=O)Nc2nc(-c3ccc(Br)cc3)ns2)c1 returned Pf Dd2 growth 11.0%.
COCC[C@]1(O)CCN(C(=O)c2ccc(C#N)nc2)C[C@H]1C was read as Pf Dd2 growth -1.7%.
`CN[C@@H](C)C(=O)N1CCC(c2cc(N3CCOCC3)nc(C)n2)CC1` gave Pf Dd2 growth 8.6%.
`COc1ncccc1-c1ccnc(-c2nnc(C)n2Cc2ccccc2)c1` gave Pf Dd2 growth inactive.
For Cc1cccc(C(=O)NCC2CCCCC(=O)N2)c1 (centres undefined) the results were Pf Dd2 growth 15.0%.
`Cn1cc(-c2cc(=O)c3ccnc(-c4cccc5[nH]ccc45)c3o2)cn1` gave Pf Dd2 growth inactive.
CCc1cccc2c(C(CC(=O)NCCc3ccccc3)c3cccc4c3OCO4)c[nH]c12 (centres undefined) was read as Pf Dd2 growth inactive.
`CN1C(=O)Cc2cc(S(=O)(=O)N3CCN(c4ccc(Cl)cc4)CC3)ccc21` gave Pf Dd2 growth -0.9%.
`CCCCN(C(=O)C1CCC(CNS(=O)(=O)c2cccc3nsnc23)CC1)c1ccccc1` (centres undefined) gave Pf Dd2 growth 2.24µM*.
`COCCN[C@H]1[C@@H]2OC[C@@H](O2)[C@@H](NCc2ccccn2)[C@@H]1O` gave Pf Dd2 growth -6.3%[44.1 µM].
Screening CCn1nc(C)c(CN2C[C@@H](CO)[C@H](c3nc(COC)no3)C2)c1C returned Pf Dd2 growth 14.7%.
